Screen size: about 52,000 compounds; about 4,300 (8.3%) were called active. Shown is part of a subset that was picked to be rich in actives. Values without a mark were called inactive. Rule as the data show it: active = survival mostly below about 52% (no sharp cut-off); inactive = mostly above about 56%.

The test system of this experiment is DeltatarO mutant. The experiment can be described thus: growth inhibition of S. aureus wild type versus tarO mutant, primary screen, teichoic acid synthesis inhibitors, RN4220, OD600 (AID 463173). Conditions: OD600, 18 h, hits give low values, screened at 18.75 µg/mL (by protocol).
Regarding `CCc1nc(SC)ncc1C(=O)NCc1cccc(Br)c1`, the survival was 89%.
Then `Cc1ccc2[nH]c(=O)c(CN(C(=O)c3cccc(Cl)c3)C(C)(C)C)cc2c1`, with 94%; and `Cn1cnc(S(=O)(=O)N2CCC(C(=O)NCc3ccccc3Cl)CC2)c1`, with 118%; and `COc1cc(OC)c(NC(c2nnc(-c3ccccc3)o2)c2ccc(F)cc2Cl)cc1Cl` (stereo not given), with 61%.
In the case of `Cc1ccc(CCNc2ncnc3onc(-c4ccc(Cl)cc4)c23)cc1`, the survival is 46%.
Next, `CCc1nnc(NC(=O)CSc2nc3c([nH]c4ccccc43)c(=O)n2-c2ccc(F)cc2)s1`: 84%; `CCOC(=O)c1ccccc1NC(=O)c1cn(CC(C)C)c(=O)c2cc(OC)c(OC)cc12`: 53%; `COc1ccc(NC(=O)c2c(NCc3ccc(C)o3)sc3c2CCC(C)C3)c(OC)c1` (stereo not given): 82%.
Then `COc1ccc(Cl)cc1NC(=O)CSc1nc2c([nH]c3ccccc32)c(=O)n1-c1ccccc1`, with 81%; and `Cc1ccc(-c2cc(C(=O)Oc3ccccc3Cl)no2)cc1C`, with -1% (active).
For `COc1ccc(-c2nc3sc(CCNC(=O)Cc4ccc(F)cc4)c(C)n3n2)cc1`, the survival is 94%.
Then `COc1cccc(C(=O)Nc2c(C(=O)Nc3ccc(F)cc3)oc3ccccc23)c1OC`, with 60%.
As for `CCCOc1ccc(-c2nonc2NC(=O)c2oc3ccc(C)cc3c2C)cc1OCCC`, the survival was 49%.
For the compound `CCSc1ncc(Cl)c(C(=O)N(Cc2ccc(N(C)C)cc2)Cc2ccco2)n1`, the survival was 104%.
Consider `COC(=O)c1ccc(Cn2c(=O)cc(C)c3c(C)nn(C)c32)cc1`, for which the survival is 66%.
Then `Cc1ccc(Cl)cc1-n1c(=O)cc(N2CCN(c3ccc(F)cc3)CC2)[nH]c1=O`, with 70%; and `Cc1ccccc1Nc1c(-c2ccc(Br)o2)nc2ccc(Cl)cn12`, with 37% (active).
Take `NNc1nc2ccccc2c(=O)n1Cc1ccccc1`: the survival is 100%.
On to `CN(c1ncnc2c1c(-c1ccccc1)cn2-c1cccc(Cl)c1)C1CCCCC1`, for which the survival was 83%.
Then `CCC1CCCCN1C(=O)CSc1nc(-c2ccc(OC)cc2)cc(C(F)(F)F)n1` (stereo not given), with 1% (active); and `COc1cc(Cl)ccc1OC(=O)c1cn(-c2ccccc2OC)c(=O)c2ccccc12`, with 58%.
Next, `Cc1ccc(S(=O)(=O)N(CC(=O)Nc2ccc(C(C)C)cc2)Cc2ccccc2)cc1`: 54%; `Cc1ccccc1OCc1ccc(-c2nc(C#N)c(N3CCC(C(N)=O)CC3)o2)o1`: 38% (active); `CCOc1ccc(N2CC(c3nc4ccccc4n3Cc3cccc(C)c3)CC2=O)cc1` (stereo not given): 42% (active).
Then `CCOc1ccc(-c2cc(NC(=O)Nc3ccc(Cl)cc3)c(C(=O)OC)s2)cc1`, with 101%.

The values are drawn from PubChem BioAssay AID463173 (ICCB-Longwood Screening Facility, Harvard Medical School, 2010).
